# Laboratory results from PubChem BioAssay (NCATS).
# Values joined by “and” are separate entries in the source; they are usually repeats but may differ in a detail not shown here. Identical values can stand only once. A number with no mark means an inactive call. Records with an inconclusive call do not appear. Active and inactive are the calls of the source. Unless noted, calls follow the shape of the dose curve; as a rule, active = well fitted curve in the direction sought with a large enough effect; inconclusive = small, poorly fitted or top-dose-only effect, or another doubt; inactive = no such curve, though single readings can be large; an effect the other way counts as inactive or inconclusive.
# Experiments:
# [1] = biological target: Calcium and integrin-binding protein 1 (Homo sapiens) (UniProt Q99828); test: Primary qHTS for Identification of Calcium Integrin Binding Protein 1 (CIB1) Competitor (AID 1508620);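 also: GST tagged CIB1 binding a fluorescein labelled alphaIIb integrin peptide tracer; top concentration of the series differs between compounds; % is scaled to controls: 0 for no effect and ±100 for the full control effect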
# Calcium and integrin-binding protein 1 (Homo sapiens), sequence (Q99828 whole entry, looked up): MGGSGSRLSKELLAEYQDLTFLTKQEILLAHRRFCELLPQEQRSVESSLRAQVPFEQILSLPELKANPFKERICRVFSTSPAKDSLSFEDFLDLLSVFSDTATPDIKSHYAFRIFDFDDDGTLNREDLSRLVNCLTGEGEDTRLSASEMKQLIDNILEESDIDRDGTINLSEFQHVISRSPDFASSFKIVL
# How it was run: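 Fluorescence polarization competition: CIB1-GST (1 uM final) preincubated with compound 15 min at room temperature, then FITC-labeled alphaIIb peptide (100 nM final) added for another 15 min. Polarization read at Ex 480/Em 540.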
# [2] = qHTS Assay for Identification of Small Molecule Agonists for Thrombopoietin (TPO) Signaling Pathway (AID 917); also: % is scaled to controls: 0 for no effect and ±100 for the full control effect
# How it was run: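 Reporter: GpIIb promoter–luciferase in murine Ba/F3 expressing human TPO receptor. Pre-starved of IL-3 overnight; compounds with 26 pM TPO, 24 hrs, 37 C/5% CO2; luminescence read.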
# [3] = qHTS Assay for Modulators of Human Peripheral Myelin Protein 22 (PMP22) Expression/Activity (AID 1967; active = well fitted curve in the direction sought with a large enough effect in the signal ratio; the % refers to the signal ratio;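 also: 0% = untreated cells and 100% end not stated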)
# How it was run: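 Readout is the corrected green/red luminescence ratio after 24 h compound exposure, normalised to untreated cells (0%). Engineered MSC80 mouse Schwann cells express green luciferase from the mouse Pmp22 promoter and red luciferase from EF-alpha as internal control.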
# [4] = biological target: N-terminal Xaa-Pro-Lys N-methyltransferase 1 (Homo sapiens) (UniProt Q9BV86); test: Confirmatory qHTS for Inhibitors of N-terminal methyltransferase 1 (NTMT1): MTaseGlo Assay (AID 1645874); also: potency is read from the fitted curve at half-maximal effect; nearly all actives have a fitted effect of over 65% in size
# N-terminal Xaa-Pro-Lys N-methyltransferase 1 (Homo sapiens), sequence (Q9BV86 whole entry, looked up): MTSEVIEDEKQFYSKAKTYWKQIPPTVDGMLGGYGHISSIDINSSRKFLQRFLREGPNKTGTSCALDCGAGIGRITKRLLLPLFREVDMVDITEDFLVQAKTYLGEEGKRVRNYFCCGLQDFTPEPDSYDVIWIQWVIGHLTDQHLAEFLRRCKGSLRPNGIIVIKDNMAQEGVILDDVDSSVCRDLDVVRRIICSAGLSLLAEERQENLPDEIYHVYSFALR
# How it was run: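 Compounds are incubated with 125 nM NTMT1 and 100 uM SAM for 15 min before the SPKRIA peptide (1 uM) starts a 30 min room-temperature methylation. SAH is measured by coupled luciferase luminescence and curves fitted to a Hill equation.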
# [5] = biological target: Cytochrome P450 3A4 (Homo sapiens) (UniProt P08684); test: qHTS Assay for Inhibitors and Substrates of Cytochrome P450 3A4 (AID 884); also: potency is read from the fitted curve at half-maximal effect; nearly all actives have a fitted effect of over 50% in size
# Cytochrome P450 3A4 (Homo sapiens), sequence (P08684 whole entry, looked up): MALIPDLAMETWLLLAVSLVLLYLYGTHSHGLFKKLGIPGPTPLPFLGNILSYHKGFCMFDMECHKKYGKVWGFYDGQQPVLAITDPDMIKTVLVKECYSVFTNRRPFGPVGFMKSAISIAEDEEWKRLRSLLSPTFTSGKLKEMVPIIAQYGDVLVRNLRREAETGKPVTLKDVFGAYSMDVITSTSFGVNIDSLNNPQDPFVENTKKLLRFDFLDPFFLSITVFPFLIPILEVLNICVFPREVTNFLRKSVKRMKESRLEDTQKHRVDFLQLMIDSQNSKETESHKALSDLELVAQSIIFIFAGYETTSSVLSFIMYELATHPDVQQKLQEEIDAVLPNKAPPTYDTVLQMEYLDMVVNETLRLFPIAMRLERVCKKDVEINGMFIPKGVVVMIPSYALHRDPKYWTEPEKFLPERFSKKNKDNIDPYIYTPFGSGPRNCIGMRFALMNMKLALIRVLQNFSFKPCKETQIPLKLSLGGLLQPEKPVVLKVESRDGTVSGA
# How it was run: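 20 nM human CYP3A4 with 25 uM Luciferin-PPXE (at KM) in 200 mM KPO4, preincubated 10 min with compound; NADPH regeneration started a 60 min RT reaction. Luciferin detected by luminescence, normalized to 57 uM ketoconazole as full inhibition.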
# [6] = biological target: Cytochrome P450 2D6 (Homo sapiens) (UniProt P10635); test: qHTS Assay for Inhibitors and Substrates of Cytochrome P450 2D6 (AID 891); also: potency is read from the fitted curve at half-maximal effect; nearly all actives have a fitted effect of over 60% in size
# Cytochrome P450 2D6 (Homo sapiens), sequence (P10635 whole entry, looked up): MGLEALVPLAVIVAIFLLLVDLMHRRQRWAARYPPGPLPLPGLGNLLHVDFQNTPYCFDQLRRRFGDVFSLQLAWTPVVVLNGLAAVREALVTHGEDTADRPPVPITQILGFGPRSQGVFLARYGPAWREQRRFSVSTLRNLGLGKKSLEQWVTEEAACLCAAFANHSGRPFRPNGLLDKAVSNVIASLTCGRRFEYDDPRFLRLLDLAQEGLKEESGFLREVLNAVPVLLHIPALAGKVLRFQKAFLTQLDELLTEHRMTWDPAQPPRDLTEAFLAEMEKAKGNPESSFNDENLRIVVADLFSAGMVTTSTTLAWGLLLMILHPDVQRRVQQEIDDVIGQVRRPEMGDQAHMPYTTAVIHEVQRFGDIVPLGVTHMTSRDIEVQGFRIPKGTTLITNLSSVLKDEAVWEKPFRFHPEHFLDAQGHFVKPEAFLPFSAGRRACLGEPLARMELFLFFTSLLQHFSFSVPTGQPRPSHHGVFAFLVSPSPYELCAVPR
# How it was run: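 Human CYP2D6 (5 nM) with 30 uM Luciferin-ME EGE (at Km) in 100 mM KPO4, compound preincubated 10 min, then NADPH regeneration system for 60 min at room temperature. Luciferin read by luminescence; normalized to 1.43 uM quinidine.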
# [7] = biological target: Cytochrome P450 2C19 (Homo sapiens) (UniProt P33261); test: qHTS Assay for Inhibitors and Substrates of Cytochrome P450 2C19 (AID 899); also: nearly all actives have a fitted effect of over 60% in size; also: potency is read from the fitted curve at half-maximal effect
# Cytochrome P450 2C19 (Homo sapiens), sequence (P33261 whole entry, looked up): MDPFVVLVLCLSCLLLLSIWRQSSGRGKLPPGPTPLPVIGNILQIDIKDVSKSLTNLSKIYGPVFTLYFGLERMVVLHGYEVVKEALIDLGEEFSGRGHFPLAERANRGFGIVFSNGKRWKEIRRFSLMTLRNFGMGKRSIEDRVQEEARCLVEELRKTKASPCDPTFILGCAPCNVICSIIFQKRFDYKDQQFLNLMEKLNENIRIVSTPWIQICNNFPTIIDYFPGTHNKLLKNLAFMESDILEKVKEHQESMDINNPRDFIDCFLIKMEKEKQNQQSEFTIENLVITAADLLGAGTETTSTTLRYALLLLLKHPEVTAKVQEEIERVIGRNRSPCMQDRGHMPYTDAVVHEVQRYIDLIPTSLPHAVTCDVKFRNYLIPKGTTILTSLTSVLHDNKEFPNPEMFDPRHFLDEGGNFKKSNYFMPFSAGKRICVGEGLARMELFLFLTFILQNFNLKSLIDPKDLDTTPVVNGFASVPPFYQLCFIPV
# How it was run: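 In 50mM KPO4, the reaction held 5nM enzyme and KM-level (10uM) Luciferin-H EGE; it ran 60 min at 37C after NADPH regeneration and a 10 min compound preincubation. Luminescence values were scaled to 57uM ketoconazole as complete inhibition.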
# [8] = biological target: Pyruvate kinase PKM (Homo sapiens) (UniProt P14618); test: qHTS Assay for Inhibitors of Human Muscle Pyruvate Kinase (AID 958); details: purified human PKM enzyme activity
# Pyruvate kinase PKM (Homo sapiens), sequence (P14618 whole entry, looked up): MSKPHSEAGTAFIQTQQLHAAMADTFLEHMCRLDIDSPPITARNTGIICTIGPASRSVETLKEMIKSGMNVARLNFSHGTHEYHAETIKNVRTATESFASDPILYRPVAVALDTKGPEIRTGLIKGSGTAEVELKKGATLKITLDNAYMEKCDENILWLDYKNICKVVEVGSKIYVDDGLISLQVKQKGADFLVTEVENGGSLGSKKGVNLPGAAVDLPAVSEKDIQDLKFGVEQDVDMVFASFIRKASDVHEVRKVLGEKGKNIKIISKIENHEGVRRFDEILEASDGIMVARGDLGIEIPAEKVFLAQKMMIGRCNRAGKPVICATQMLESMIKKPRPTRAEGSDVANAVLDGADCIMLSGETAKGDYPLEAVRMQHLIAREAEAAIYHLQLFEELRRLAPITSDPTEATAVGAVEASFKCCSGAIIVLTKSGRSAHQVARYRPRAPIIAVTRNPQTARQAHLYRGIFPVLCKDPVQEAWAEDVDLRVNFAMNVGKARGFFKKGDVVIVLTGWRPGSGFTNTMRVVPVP
# How it was run: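 Compound pinned into substrate mix (0.5 mM PEP, 0.1 mM ADP), then 0.1 nM PKM2 added; 1 h, RT. Stop/detection luciferase reagent added, luminescence read. Normalized to no-inhibition and no-enzyme or reference-inhibitor controls.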
# [9] = biological target: Tyrosine-protein kinase Yes (Homo sapiens) (UniProt P07947); test: qHTS for small molecule inhibitors of Yes1 kinase: Primary Screen (AID 686947); also: potency is read from the fitted curve at half-maximal effect; nearly all actives have a fitted effect of over 60% in size
# Tyrosine-protein kinase Yes (Homo sapiens), sequence (P07947 whole entry, looked up): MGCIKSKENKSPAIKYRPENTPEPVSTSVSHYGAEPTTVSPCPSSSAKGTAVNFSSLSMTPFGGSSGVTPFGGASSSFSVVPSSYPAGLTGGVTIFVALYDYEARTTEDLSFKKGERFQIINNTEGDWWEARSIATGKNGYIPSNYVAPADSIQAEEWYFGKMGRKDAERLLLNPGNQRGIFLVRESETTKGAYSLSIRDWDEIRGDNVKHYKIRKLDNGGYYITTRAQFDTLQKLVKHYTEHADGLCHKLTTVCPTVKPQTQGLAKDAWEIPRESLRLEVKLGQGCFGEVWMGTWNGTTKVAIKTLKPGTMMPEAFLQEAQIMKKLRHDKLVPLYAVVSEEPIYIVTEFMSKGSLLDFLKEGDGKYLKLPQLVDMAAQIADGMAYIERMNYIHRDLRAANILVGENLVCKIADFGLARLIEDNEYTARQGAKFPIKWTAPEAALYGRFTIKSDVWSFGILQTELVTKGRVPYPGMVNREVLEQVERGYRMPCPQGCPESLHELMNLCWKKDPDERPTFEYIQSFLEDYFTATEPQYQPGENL
# How it was run: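 Yes1 (4 nM) preincubated 20 min with compound, then 60 min room-temperature reaction with 0.1 mM ATP and 0.3 mg/mL poly(E4Y) in pH 7.5 Tris, 10 mM MgCl2. ADP measured by ADP-Glo luminescence, normalised to enzyme/no-enzyme controls.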
# [10] = qHTS for small molecule inhibitors of Yes1 kinase: Counter Assay (AID 686950);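 also: no kinase present so only ADP-Glo detection of a fixed ADP amount is tested; luminescence from ADP-Glo reporting ADP in a fixed ATP and ADP mixture; series mostly up to about 77 µM; 0% = DMSO wells with ATP plus ADP and -100% = ATP-only wells without ADP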
# How it was run: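 Enzyme-free ADP-Glo interference check: compounds were preincubated 20 min in buffer, then an ATP/ADP mix (0.08 mM ATP, 0.02 mM ADP final) was added for 60 min at room temperature before two-step ADP-Glo luminescence detection.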
# [11] = Confirmatory qHTS for small molecule stabilizers of the endoplasmic reticulum resident proteome: Secreted ER Calcium Modulated Protein (SERCaMP) assay (AID 1508628); also: potency is read from the fitted curve at half-maximal effect; nearly all actives have a fitted effect of over 40% in size
# How it was run: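 SH-SY5Y cells stably expressing GLuc-SERCaMP, treated 16 h with compound (primary 1.53, 7.67, 38.3 uM; confirmation 11 concentrations, up to 76.6 uM), then 100 nM thapsigargin for 4 h. Secreted Gaussia luciferase in medium read by coelenterazine luminescence.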
# [12] = qHTS assay to identify inhibitors of the type 1 interferon - major histocompatibility complex class I in skeletal muscle: Counter screen cell viability and HiBit confirmation (AID 1347412); details: iHSKM muscle cells + IFN-b, HiBiT or CellTiter-Glo, 24 h; HiBiT; also: potency is read from the fitted curve at half-maximal effect; nearly all actives have a fitted effect of over 60% in size
# How it was run: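 After 24 h with human IFN-beta (4 ng/ml) and compound titrations (top 46 uM final, 1:3, 12 points), HLA-B HiBit myoblasts were lysed for either Nano-Glo HiBiT luminescence or CellTiter Glo viability on paired plates.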
# [13] = qHTS Assay for Identification of Small Molecule Antagonists for Thrombopoietin (TPO) Signaling Pathway (AID 918); details: TPO-dependent cell signaling reporter, antagonist mode
# How it was run: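 Ba/F3 (murine, hTPO-R, GPIIb-luc reporter); overnight IL-3 withdrawal; cpd + TPO 26 pM final (EC50); 24 h 37 C/5% CO2; Steadylite luminescence after 10 min RT.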
# [14] = biological target: Muscarinic acetylcholine receptor M1 (Rattus norvegicus) (UniProt P08482); test: qHTS Assay for Antagonists of Acetylcholine Muscarinic M1 Receptor: Kinetic Measurement of Intracellular Calcium Response (AID 943);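 also: Fluo-4 calcium signal as peak divided by basal fluorescence over 4 min; series mostly up to about 35 µM; nearly all actives have a fitted effect of over 75% in size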
# Muscarinic acetylcholine receptor M1 (Rattus norvegicus), sequence (P08482 whole entry, looked up): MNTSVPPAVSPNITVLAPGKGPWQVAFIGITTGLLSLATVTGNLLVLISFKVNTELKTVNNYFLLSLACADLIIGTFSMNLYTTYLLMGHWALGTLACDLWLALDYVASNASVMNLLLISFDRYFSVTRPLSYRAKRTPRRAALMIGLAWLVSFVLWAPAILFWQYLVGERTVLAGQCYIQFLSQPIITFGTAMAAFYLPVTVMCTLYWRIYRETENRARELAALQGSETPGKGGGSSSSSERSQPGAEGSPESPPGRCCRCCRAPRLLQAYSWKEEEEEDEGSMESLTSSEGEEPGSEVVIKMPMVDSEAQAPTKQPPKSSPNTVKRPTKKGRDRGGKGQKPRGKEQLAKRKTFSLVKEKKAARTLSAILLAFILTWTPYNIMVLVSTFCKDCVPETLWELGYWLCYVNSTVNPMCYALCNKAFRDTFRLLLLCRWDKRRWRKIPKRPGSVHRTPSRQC
# How it was run: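 Rat M1-CHO cells, 2000/well, overnight → Fluo-4 no-wash dye with probenecid, 1 h 37C → compound 10 min, room temp → basal read 6 s → carbachol EC80 (100 nM) → 4 min kinetic read; peak/basal.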
# [15] = Quantitative high throughput screen for delayed death inhibitors of the malarial parasite plastid, 48 hour incubation (AID 488752); also: % is scaled to controls: 0 for no effect and ±100 for the full control effect; nearly all actives have a fitted effect of over 65% in size
# How it was run: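 Readout is firefly luciferase luminescence from a reporter integrated into the parasite genome, with lower signal taken as inhibited growth. Infected red cells (0.1% parasitemia, 2% hematocrit final) are cultured with compound for one 48 h cycle at 37 C.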
# [16] = Confirmatory screen GU Rhodamine qHTS for Zika virus inhibitors qHTS (AID 1347157); also: potency is read from the fitted curve at half-maximal effect; nearly all actives have a fitted effect of over 70% in size
# How it was run: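 Percent inhibition derives from the 15-min fluorescence change (ex 480, em 540 nm), normalized to no-enzyme and no-inhibitor wells. Reactions contained 25 nM NS2B-NS3 complex and 1.5 microM substrate in 10 mM Tris-HCl pH 8.0.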
# [17] = ZIKV-mCherry secondary qHTS for Zika virus inhibitors (AID 1347158); also: potency is read from the fitted curve at half-maximal effect
# How it was run: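 Vero, 5,000 cells/well, o/n 37 °C; cpd pin-transferred in DMSO; ZIKV-mCherry MOI 1, 48-72 h 37 °C; 32% PFA stock fix, Hoechst; imaged 10x DAPI/mCherry; mCherry+ threshold 450 RFU; % infection.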
# [18] = Confirmatory screen NINDS Rhodamine qHTS for Zika virus inhibitors (AID 1347161)
# How it was run: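 Purified NS2B-NS3 protease with the NS2B hydrophilic domain joined by a flexible linker (25 nM) in 10 mM Tris-HCl pH 8.0, 0.01% Tween 20, preincubated 15 min at RT with compound; Rhodamine110 peptide substrate 1.5 µM; fluorescence change over 15 min; 4-parameter Hill fit.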
# [19] = biological target: Rap guanine nucleotide exchange factor 3 (Homo sapiens) (UniProt O95398); test: Confirmatory qHTS for antagonist of cAMP-regulated guanine nucleotide exchange factor 3 (EPAC1) (AID 1645880); also: nearly all actives have a fitted effect of over 55% in size; also: potency is read from the fitted curve at half-maximal effect
# Rap guanine nucleotide exchange factor 3 (Homo sapiens), sequence (O95398 whole entry, looked up): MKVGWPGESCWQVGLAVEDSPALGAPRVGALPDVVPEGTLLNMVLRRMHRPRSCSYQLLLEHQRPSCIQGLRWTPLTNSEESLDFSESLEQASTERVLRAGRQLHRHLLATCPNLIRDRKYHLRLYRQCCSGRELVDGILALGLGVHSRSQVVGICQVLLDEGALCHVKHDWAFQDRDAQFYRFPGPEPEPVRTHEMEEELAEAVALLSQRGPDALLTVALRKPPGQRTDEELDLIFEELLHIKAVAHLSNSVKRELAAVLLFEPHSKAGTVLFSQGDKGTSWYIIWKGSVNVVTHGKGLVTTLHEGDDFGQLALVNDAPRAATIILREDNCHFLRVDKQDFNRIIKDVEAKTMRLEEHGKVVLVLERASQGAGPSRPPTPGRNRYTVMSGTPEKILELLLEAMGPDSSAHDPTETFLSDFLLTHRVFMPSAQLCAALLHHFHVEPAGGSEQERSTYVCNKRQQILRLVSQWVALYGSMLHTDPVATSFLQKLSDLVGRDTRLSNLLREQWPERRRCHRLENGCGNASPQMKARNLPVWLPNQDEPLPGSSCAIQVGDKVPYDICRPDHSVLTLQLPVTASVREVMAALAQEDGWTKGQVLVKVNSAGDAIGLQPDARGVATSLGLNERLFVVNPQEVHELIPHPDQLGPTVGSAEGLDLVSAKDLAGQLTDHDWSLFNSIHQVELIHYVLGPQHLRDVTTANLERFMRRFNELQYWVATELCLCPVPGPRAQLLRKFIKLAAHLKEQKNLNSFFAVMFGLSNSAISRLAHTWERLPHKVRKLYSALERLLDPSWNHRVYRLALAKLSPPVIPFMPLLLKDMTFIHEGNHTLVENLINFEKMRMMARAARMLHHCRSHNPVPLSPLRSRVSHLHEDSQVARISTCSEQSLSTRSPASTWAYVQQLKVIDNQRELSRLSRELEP
# How it was run: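 Nucleotide exchange uses 100 nM EPAC1, 250 nM RAP1B-BODIPY-GDP and 50 uM GDP, with compounds in a concentration-titration series. After 5 min at room temperature, fluorescence (480 nm ex/540 nm em) is read every 5 min for 30 min. Data are normalized to control ATA and DMSO.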
# [20] = biological target: Rap guanine nucleotide exchange factor 3 (Homo sapiens) (UniProt O95398); test: Counterscreen qHTS for antagonist of cAMP-regulated guanine nucleotide exchange factor 3 (EPAC1) (AID 1645888);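 also: fluorescence loss as bound BODIPY-GDP is released from Rap1B; % of control where 0% means no effect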
# How it was run: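 Measured: fluorescence of BODIPY-GDP bound to Rap1B, which falls as exchange proceeds. Conditions include 50 uM competing GDP, 5 and 30 min reads, and a later cAMP challenge for antagonist detection.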
structure (smiles),measurement,setting,value
CC(C)n1nc(Cc2cccc3ccccc23)c2c(N)ncnc21,outcome,[1],inactive
CC[N+](CC)(CC)CC,Potency,[2],inactive
Cc1cccc(/C=C/c2ccccc2)n1,outcome,[3],inactive
same,Potency,[4],27.4 µM (active)
O=Nc1c(-c2c(O)[nH]c3ccccc23)[nH]c2ccccc12,Potency,[5],7.94 µM (active)
same,Potency,[6],31.6 µM (active)
same,Potency,[7],6.31 µM (active)
same,Potency,[8],12.6 µM (active)
same,Potency,[9],0.772 µM (active)
same,outcome,[10],inactive
same,Potency,[11],28.2 µM (active) and 4.47 µM (active)
same,Potency,[12],14 µM (active)
S=C(Nc1ccccc1)Nc1nccs1,Potency,[13],20 µM (active)
same,Potency,[14],inactive
C1CCC(N=C(NC23CC4CC(CC(C4)C2)C3)N2CCOCC2)CC1,Potency,[6],0.631 µM (active)
same,Potency,[15],inactive
Nc1c(S(=O)(=O)O)cc(Nc2ccc(Nc3nc(Cl)nc(Nc4ccc(S(=O)(=O)O)cc4)n3)c(S(=O)(=O)O)c2)c2c1C(=O)c1ccccc1C2=O,Potency,[7],inactive
same,Potency,[14],inactive
same,Potency,[16],2.24 µM (active)
same,Potency,[17],8.91 µM (active)
same,Potency,[18],2 µM (active)
same,Potency,[19],9.93 µM (active)
NS(=O)(=O)c1cccc(N=Cc2c(O)[nH]c3ccccc23)c1,Potency,[9],10.4 µM (active)
same,outcome,[10],inactive
COC(=O)CCC(=O)OC1(C)C(=O)C=C2C=C(C3CC3)N(CCCOC(C)C)C=C2C1=O (configuration not stated),Potency,[19],inactive
same,outcome,[20],inactive
CCCCC1=CC2=CC(=O)C(C)(OC(=O)CCc3ccccc3)C(=O)C2=CO1 (configuration not stated),"activity change, negative = inhibition",[20],1.91% [at 30.8 µM]
